Data taken from the supplement of paper PMC10849652.
The full data set covers some 8,800 targets. This sample favours those with a hit. About 0.5% of all pairs of compound and target were hits. Unmarked numbers belong to inactive results.

Assays:
Assay in all cases: log2 fold change, soluble protein after heating vs DMSO (PISA); higher = thermal stabilisation; K562 lysate, 10 uM; active = over 0.2 and 3.5 SD of the protein, either way, in both replicates (recomputed)
erlotinib = compound: C#Cc1cccc(Nc2ncnc3cc(OCCOC)c(OCCOC)cc23)c1 [erlotinib]
How it was run: (§1)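 Quantification was by TMTpro 16plex LC-MS/MS with equalised channel sums, applied to the supernatant after 21,000xg for 90 min. Samples were crude K562 extract at 1 mg/mL protein in PBS pH 7.4 with 1 mM MgCl2, treated with 10 μM compound for 30 min, heated for 3 min across 48°C-58°C, pooled and brought to 0.5% NP-40 at 4°C. Values are log-two fold changes in thermal stability relative to solvent controls, from duplicates.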

[1] = compound: C/C(=N\NC(=O)C1=CC(=CC=C1)S(=O)(=O)N2CCOCC2)/C3=C(C=CC(=C3)Cl)O
How it was run: as §1

[2] = compound: C1=CC(=CC=C1C2=NC3=C(N2)C=C(C=C3)C(=O)N)OC4=CC=C(C=C4)Cl
How it was run: as §1

[3] = compound: C1=CC2=C(C=CC(=C2)/C=C\3/C(=O)NC(=NCC4=CC=CS4)S3)N=C1
How it was run: as §1

[4] = compound: C1=CC=C(C=C1)C2=NC(=C(N2)C3=CC=NC=C3)C4=CC(=C(C=C4)Cl)O
How it was run: as §1

[5] = compound: C1=CC=C2C(=C1)C3=NNC4=CC=CC(=C43)C2=O
How it was run: as §1

[6] = compound: C1CCN(C1)C(=O)NC2=CC=CC(=C2)NC3=NC=C(C(=N3)NCCC4=CN=CN4)Br
How it was run: as §1

[7] = compound: C1CN(CCC1(CC2=CC=C(C=C2)Cl)N)C3=NC=NC4=C3C=CN4
How it was run: as §1

IRAK-1-4 Inhibitor I = compound: C1COCCN1CCN2C3=CC=CC=C3N=C2NC(=O)C4=CC(=CC=C4)[N+](=O)[O-] [IRAK-1-4 Inhibitor I]
How it was run: as §1

[8] = compound: CC(=O)c1cnc2ccc(-c3cc(Cl)c(O)c(Cl)c3)nc2c1N[C@H]1CC[C@H](CN(C)C)CC1
How it was run: as §1

ralimetinib = compound: CC(C)(C)Cn1c(N)nc2ccc(-c3[nH]c(C(C)(C)C)nc3-c3ccc(F)cc3)nc21 [ralimetinib]
How it was run: as §1

[9] = compound: CC(C)(O)CC(=O)NCCn1ccc2ncnc(Nc3ccc(Oc4cccc(C(F)(F)F)c4)c(Cl)c3)c21
How it was run: as §1

[10] = compound: CC(C)C1=C2N=C(C=C(N2N=C1)NCC3=CC=CC=C3)NCCCCCCN
How it was run: as §1

[11] = compound: CC1=C(C2=C(C=C1)C(=O)C3=CC=CC=C3N2CCCN)C
How it was run: as §1

[12] = compound: CC1=C(C=C(C=C1)NC(=O)C2=CC(=CC=C2)C(C)(C)C#N)NC3=CC4=C(C=C3)N=CN(C4=O)C
How it was run: as §1

[13] = compound: CC1=C(C=C(C=C1)NC(=O)C2=CC(=CC=C2)N(C)C)NC(=O)C3=CC=C(C=C3)O
How it was run: as §1

[14] = compound: CC1=CC=C(C=C1)SC2=C3C=C(SC3=CN=C2)C(=O)N
How it was run: as §1

[15] = compound: C1=CC2=NC=CN=C2C=C1/C=C/3\C(=O)NC(=O)S3
How it was run: as §1

ibrutinib = compound: C=CC(=O)N1CCC[C@@H](n2nc(-c3ccc(Oc4ccccc4)cc3)c3c(N)ncnc32)C1 [ibrutinib]
How it was run: as §1

[16] = compound: CC1=C(C(CC(=O)N1)C2=CC=C(C=C2)C(F)(F)F)C(=O)NC3=C(C=C4C(=C3)C=NN4)F
How it was run: as §1

Chain of UniProt Q6P3S1 (Q6P3S1 whole entry, looked up): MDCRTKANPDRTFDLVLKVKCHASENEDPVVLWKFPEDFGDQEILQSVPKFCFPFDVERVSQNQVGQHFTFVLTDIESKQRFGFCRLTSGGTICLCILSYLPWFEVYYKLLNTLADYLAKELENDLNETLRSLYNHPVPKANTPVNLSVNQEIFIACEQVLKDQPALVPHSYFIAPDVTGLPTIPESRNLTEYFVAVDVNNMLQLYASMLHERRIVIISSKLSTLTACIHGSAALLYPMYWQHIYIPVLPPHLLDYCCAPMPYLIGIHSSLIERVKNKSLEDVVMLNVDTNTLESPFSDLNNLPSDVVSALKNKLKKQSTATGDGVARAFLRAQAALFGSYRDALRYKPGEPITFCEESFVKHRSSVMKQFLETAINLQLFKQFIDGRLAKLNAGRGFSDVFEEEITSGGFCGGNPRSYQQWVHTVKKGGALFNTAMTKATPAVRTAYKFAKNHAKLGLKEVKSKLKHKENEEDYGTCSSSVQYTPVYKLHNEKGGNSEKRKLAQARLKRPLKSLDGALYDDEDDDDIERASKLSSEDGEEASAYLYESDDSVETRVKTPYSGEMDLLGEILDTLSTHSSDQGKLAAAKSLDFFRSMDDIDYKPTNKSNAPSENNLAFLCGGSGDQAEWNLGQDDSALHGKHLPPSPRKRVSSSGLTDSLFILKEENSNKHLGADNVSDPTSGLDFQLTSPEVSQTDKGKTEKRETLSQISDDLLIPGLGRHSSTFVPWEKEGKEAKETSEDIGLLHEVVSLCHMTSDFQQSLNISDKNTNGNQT
Chain of UniProt Q9NRF8 (Q9NRF8 whole entry, looked up): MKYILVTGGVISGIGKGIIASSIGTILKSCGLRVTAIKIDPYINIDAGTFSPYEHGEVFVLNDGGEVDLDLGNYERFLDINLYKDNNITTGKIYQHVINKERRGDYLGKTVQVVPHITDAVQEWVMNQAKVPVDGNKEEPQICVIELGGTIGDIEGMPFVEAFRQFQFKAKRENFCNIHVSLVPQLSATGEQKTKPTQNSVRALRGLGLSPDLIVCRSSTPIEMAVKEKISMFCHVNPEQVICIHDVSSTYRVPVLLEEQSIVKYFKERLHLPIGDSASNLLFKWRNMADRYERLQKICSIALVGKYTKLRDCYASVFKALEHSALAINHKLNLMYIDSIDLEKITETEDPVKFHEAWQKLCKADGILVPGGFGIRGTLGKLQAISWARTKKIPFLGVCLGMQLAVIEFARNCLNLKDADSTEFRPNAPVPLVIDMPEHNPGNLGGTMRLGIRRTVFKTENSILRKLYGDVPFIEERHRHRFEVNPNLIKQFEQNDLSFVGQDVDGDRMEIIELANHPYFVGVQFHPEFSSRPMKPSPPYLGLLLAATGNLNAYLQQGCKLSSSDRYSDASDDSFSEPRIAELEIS
Chain of UniProt O94760 (O94760 whole entry, looked up): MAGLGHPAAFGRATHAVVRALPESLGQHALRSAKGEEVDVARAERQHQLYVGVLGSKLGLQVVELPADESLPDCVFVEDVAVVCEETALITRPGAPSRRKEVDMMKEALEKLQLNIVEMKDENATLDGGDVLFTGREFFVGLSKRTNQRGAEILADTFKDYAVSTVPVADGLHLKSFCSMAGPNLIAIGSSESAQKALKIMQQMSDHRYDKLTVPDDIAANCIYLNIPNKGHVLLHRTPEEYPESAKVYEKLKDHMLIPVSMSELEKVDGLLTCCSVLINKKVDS

| Target | log2 fold change (erlotinib) | log2 fold change [1] | log2 fold change [2] | log2 fold change [3] | log2 fold change [4] | log2 fold change [5] | log2 fold change [6] | log2 fold change [7] | log2 fold change (IRAK-1-4 Inhibitor I) | log2 fold change [8] | log2 fold change (ralimetinib) | log2 fold change [9] | log2 fold change [10] | log2 fold change [11] | log2 fold change [12] | log2 fold change [13] | log2 fold change [14] | log2 fold change [15] | log2 fold change (ibrutinib) | log2 fold change [16] |
| --- | --- | --- | --- | --- | --- | --- | --- | --- | --- | --- | --- | --- | --- | --- | --- | --- | --- | --- | --- | --- |
| DDAH1 (UniProt O94760) | 0 | -0.008 | 0.006 | -0.027 | -0.006 | 0.035 | 0.032 | 0.051 | -0.016 | -0.016 | -0.037 | -0.045 | -0.001 | -0.441 (active) | 0.137 | -0.005 | -0.04 |  |  |  |
| CTPS2 (UniProt Q9NRF8) | -0.009 | -0.008 | -0.016 | -0.01 | -0.008 | 0 | -0.021 | -0.015 | -0.006 | 0.006 | 0.017 | -0.026 | -0.011 | -0.004 | 0.009 | 0.005 | -0.009 | 0.01 | 0.021 | 0.008 |
| DENND1B (UniProt Q6P3S1) | -0.08 | 0.153 | -0.13 | 0.04 | 0.019 | 0.007 |  |  | 0.014 | -0.034 | -0.039 | -0.114 | -0.087 | 0.174 | 0.031 | -0.003 | 0.011 | 0.19 | 0.405 | 0.151 |
